Test results reported in ChEMBL document CHEMBL3433997, “St. Jude Leishmania screening dataset” (2016).

Target: Solute carrier family 2, facilitated glucose transporter member 1 (Homo sapiens) (UniProt P11166)
Assay: ST_JUDE_LEISH: Cytotoxicity at 2uM final concentration against transgenic Leishmania Mexicana promastigotes LmGLUT1 that are glucose transport deficient and complemented with the human glucose transporter GLUT1. Activity is measured by DNA content using SYBR green in vitro
Type: functional

Chain of Solute carrier family 2, facilitated glucose transporter member 1 (Homo sapiens) (P11166 whole entry): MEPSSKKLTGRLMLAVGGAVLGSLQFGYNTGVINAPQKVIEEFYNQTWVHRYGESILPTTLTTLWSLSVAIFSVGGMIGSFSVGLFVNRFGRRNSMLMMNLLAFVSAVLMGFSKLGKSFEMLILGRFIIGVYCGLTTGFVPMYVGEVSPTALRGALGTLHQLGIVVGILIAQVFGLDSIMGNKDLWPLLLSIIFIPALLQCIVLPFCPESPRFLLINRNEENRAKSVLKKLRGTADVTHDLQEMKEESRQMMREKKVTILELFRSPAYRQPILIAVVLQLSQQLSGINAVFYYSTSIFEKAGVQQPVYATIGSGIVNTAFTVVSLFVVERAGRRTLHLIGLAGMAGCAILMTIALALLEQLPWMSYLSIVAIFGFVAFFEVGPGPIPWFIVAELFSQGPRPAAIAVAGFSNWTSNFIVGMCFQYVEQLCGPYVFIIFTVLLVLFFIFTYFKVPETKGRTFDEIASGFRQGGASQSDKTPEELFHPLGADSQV

SMILES | inhibition [%]
COc1cc(N(Cc2ccccc2C)S(=O)(=O)Cc2ccccc2[N+](=O)[O-])c(OC)cc1Cl | 3.26
CNC(=O)C1Cc2c([nH]c3c(C)cccc23)C2(N1)C(=O)Nc1ccc(OC(F)(F)F)cc12 (stereo unspecified) | 1.24
CN1CCCC(COc2cc3c(cc2Br)CCN3C(=O)Nc2ccc(-c3ccncc3)c(Cl)c2)C1 (stereo unspecified) | 9.37
O=[N+]([O-])c1ccc(Nc2nc(N/N=C/c3ccc(-c4ccc([N+](=O)[O-])cc4)o3)nc(Nc3ccccc3)n2)cc1 | 0.17
Cc1nc(N)nc(N)c1-c1ccc(Br)c(Br)c1 | 4.47
COC1CCC(C(=O)Nc2ccc(-c3cccc(-c4nc5cccc(C)c5[nH]4)c3)cc2)CC1 (stereo unspecified) | 6.31
N#Cc1cncc(-c2nc3c(N4CCC(N5CCCC5)CC4)cccc3n2CCNCc2ccccc2)c1 | 0.91
CC(C)(C)c1ccc(CN2CCC(CNC(=O)c3cc(-c4ccccc4C(F)(F)F)cs3)C2)cc1 (stereo unspecified) | 1.63
N[C@@H](Cc1cc(I)c(Oc2ccc(O)c(C(=O)O)c2)c(I)c1)C(=O)O | 3.18
CS(=O)(=O)N(c1ccccc1)c1cc(C(=O)N[C@@H](Cc2ccccc2)[C@H](O)CNC2CCCCC2)cc(N2CCCC2=O)c1 | 1.9
COc1cc(OC)cc(-c2nn(-c3ccc([N+](=O)[O-])cc3C#N)c(=S)n2CC2CCCO2)c1 (stereo unspecified) | 2.04
CCOc1cc(C)ccc1N(C1CCN(CCCCNC(=O)c2ccc(-c3ccc(C(F)(F)F)cc3)cc2)CC1)S(=O)(=O)c1ccccc1 | 0.32
CC(C)(C)NC(=O)COC(=O)c1c2c(nc3ccccc13)C(=Cc1ccc3c(c1)OCO3)CCC2 | 1.65
COc1ccc2ncc(F)c(CCN3C4CCC3CC(NCc3ccc5c(c3)OCCO5)C4)c2n1 (stereo unspecified) | 59.9
O=C(Nc1ccc(Cn2ncc(N3CCCNCC3)c(Cl)c2=O)cc1)Nc1ccc(OCc2ccccc2)cc1 | -0.85
CCc1c(CCNCCCC(C)CCNCCc2ccc(OC)c(OC)c2CC)ccc(OC)c1OC (stereo unspecified) | 1.96
SC(=Nc1ccc(Cl)c(Cl)c1)NN=Cc1ccccn1 | 1.55
O=C(/C=C/c1ccc(Cl)c(Cl)c1)NCCCCCN1CC[C@H](NC(=O)c2sc3ccccc3c2Cl)C1 | 5.64
CCc1c(CCNCCCCCCNCCc2ccc3c(c2C)OCO3)ccc2c1OCO2 | 8.6
CC(C)Oc1ccc(N2CCN(CCCCNC(=O)c3ccc(NC(=O)c4ccc(Cl)cc4)cc3)CC2)c(OC(C)C)c1 | 1.62
CC(=O)N(C)/N=C/[C@H](CCc1ccccc1)NC(=O)[C@H](CC(C)C)NC(=O)c1cccc(OCCN2CCOCC2)c1 | 9.6
Cc1cnc(C(=O)Nc2cccc(-c3cccc(-c4nc5cc(F)ccc5[nH]4)c3)c2)cn1 | 8.32
c1ccc(Cn2nnnc2-c2cccc(Nc3ccnc4cc(-c5nccs5)ccc34)c2)cc1 | 1.8
O=S(=O)(NC1CCN(c2ccnc3cc(Cl)ccc23)C1)c1ccc(C(F)(F)F)cc1 (stereo unspecified) | 1.91
Cc1[nH]c2ccc(NS(C)(=O)=O)cc2c1C1CCN(CCC2CCN(C(=O)/C=C/c3ccc(Cl)c(Cl)c3)CC2)CC1 | -0.38
O=C(NC1CCC(CCN2Cc3ccc(Br)cc3C2)CC1)c1cccc(-c2cccnc2)c1 (stereo unspecified) | 3.16

Target: Hexose transporter 1 (Plasmodium falciparum) (UniProt O97467)
Assay: ST_JUDE_LEISH: Cytotoxicity at 2uM final concentration against transgenic Leishmania Mexicana promastigotes LmPfHT that are glucose transport deficient and complemented with the Plasmodium falciparum hexose transporter. Activity is measured by DNA content using SYBR green in vitro
Type: functional

SMILES | inhibition [%]
CCN(CC)CCN(Cc1ccc(-c2ccc(C(F)(F)F)cc2)cc1)C(=O)c1ccc(-c2ccc(NC(=O)OC)cc2C)cc1 | 17.9
Cc1cccc(CNc2nc(C)cc(NCCC(=O)NCCOc3ccccc3)n2)c1 | 3.29
O=C(Nc1ccc(-c2ccc(-c3nc4cc(C(F)(F)F)ccc4[nH]3)cc2)cc1)Nc1ccc(F)c(F)c1F | -0.22
COc1ccccc1CCNc1nc(C)cc(N[C@@H](Cc2ccccc2)C(=O)NCc2cccc(F)c2)n1 | 1.53
O=C(Cn1c(SCc2cccc(F)c2F)cc(=O)c2ccccc21)N(Cc1ccc(-c2ccc(C(F)(F)F)cc2)cc1)C1CCN(CCO)CC1 | -0.44
O=C(Nc1cccc(-c2ccc(CN3CCC(O)CC3)cc2)c1)c1ccc(Cl)cc1 | 3.64
CN1CCN(Cc2nc(-c3ccc4c(Nc5ccc(F)c(O)c5)ccnc4c3)cs2)CC1 | 1.76
COc1ccc(CNC(=O)c2cc3c(=O)n4ccccc4nc3n(CCc3ccccc3)c2=N)cc1 | 12
N=C(N)Nc1ccc(OCCCCCOc2ccc(NC(=N)N)c(Cl)c2)cc1Cl | -1.31
COc1ccc2nccc([C@@H](O)CN3CCC(NCCOc4cccc(C(F)(F)F)c4)CC3)c2c1 | 12.5
FC(F)(F)c1ccc2[nH]c(-c3ccc(-c4cccc(CNCCc5ccncc5)c4)s3)nc2c1 | 1.67
CCCCc1cc(N2CCC(NC(C)=O)C2)nc(Nc2ccc(C)cc2)n1 (stereo unspecified) | 2.45
O=C(c1ccc(Br)o1)N1N=C(c2cccs2)CC1c1ccc(Br)cc1 (stereo unspecified) | 7.79
O=C(NC1CC1)c1cnc(N2CCC(Oc3ccc(Cl)cc3)CC2)c(Cl)c1 | 2.7
COc1cc(N(Cc2ccccc2C)S(=O)(=O)Cc2ccccc2[N+](=O)[O-])c(OC)cc1Cl | 2.73
CNC(=O)C1Cc2c([nH]c3c(C)cccc23)C2(N1)C(=O)Nc1ccc(OC(F)(F)F)cc12 (stereo unspecified) | 1.59
CN1CCCC(COc2cc3c(cc2Br)CCN3C(=O)Nc2ccc(-c3ccncc3)c(Cl)c2)C1 (stereo unspecified) | 5.78
O=[N+]([O-])c1ccc(Nc2nc(N/N=C/c3ccc(-c4ccc([N+](=O)[O-])cc4)o3)nc(Nc3ccccc3)n2)cc1 | -3.33
Cc1nc(N)nc(N)c1-c1ccc(Br)c(Br)c1 | 4.38
COC1CCC(C(=O)Nc2ccc(-c3cccc(-c4nc5cccc(C)c5[nH]4)c3)cc2)CC1 (stereo unspecified) | 4.3

SMILES | inhibition [%]
N#Cc1cncc(-c2nc3c(N4CCC(N5CCCC5)CC4)cccc3n2CCNCc2ccccc2)c1 | 0.8
CC(C)(C)c1ccc(CN2CCC(CNC(=O)c3cc(-c4ccccc4C(F)(F)F)cs3)C2)cc1 (stereo unspecified) | 3.76
N[C@@H](Cc1cc(I)c(Oc2ccc(O)c(C(=O)O)c2)c(I)c1)C(=O)O | 3.91
CS(=O)(=O)N(c1ccccc1)c1cc(C(=O)N[C@@H](Cc2ccccc2)[C@H](O)CNC2CCCCC2)cc(N2CCCC2=O)c1 | 1.63
COc1cc(OC)cc(-c2nn(-c3ccc([N+](=O)[O-])cc3C#N)c(=S)n2CC2CCCO2)c1 (stereo unspecified) | 1.07
CCOc1cc(C)ccc1N(C1CCN(CCCCNC(=O)c2ccc(-c3ccc(C(F)(F)F)cc3)cc2)CC1)S(=O)(=O)c1ccccc1 | 1.25
CC(C)(C)NC(=O)COC(=O)c1c2c(nc3ccccc13)C(=Cc1ccc3c(c1)OCO3)CCC2 | 1.17
COc1ccc2ncc(F)c(CCN3C4CCC3CC(NCc3ccc5c(c3)OCCO5)C4)c2n1 (stereo unspecified) | 71.9
O=C(Nc1ccc(Cn2ncc(N3CCCNCC3)c(Cl)c2=O)cc1)Nc1ccc(OCc2ccccc2)cc1 | -0.65
CCc1c(CCNCCCC(C)CCNCCc2ccc(OC)c(OC)c2CC)ccc(OC)c1OC (stereo unspecified) | 4.93
SC(=Nc1ccc(Cl)c(Cl)c1)NN=Cc1ccccn1 | 1.69
O=C(/C=C/c1ccc(Cl)c(Cl)c1)NCCCCCN1CC[C@H](NC(=O)c2sc3ccccc3c2Cl)C1 | 3.45
CCc1c(CCNCCCCCCNCCc2ccc3c(c2C)OCO3)ccc2c1OCO2 | 5.13
CC(C)Oc1ccc(N2CCN(CCCCNC(=O)c3ccc(NC(=O)c4ccc(Cl)cc4)cc3)CC2)c(OC(C)C)c1 | 2.05
CC(=O)N(C)/N=C/[C@H](CCc1ccccc1)NC(=O)[C@H](CC(C)C)NC(=O)c1cccc(OCCN2CCOCC2)c1 | 9.59
Cc1cnc(C(=O)Nc2cccc(-c3cccc(-c4nc5cc(F)ccc5[nH]4)c3)c2)cn1 | 5.55
c1ccc(Cn2nnnc2-c2cccc(Nc3ccnc4cc(-c5nccs5)ccc34)c2)cc1 | 2.17
O=S(=O)(NC1CCN(c2ccnc3cc(Cl)ccc23)C1)c1ccc(C(F)(F)F)cc1 (stereo unspecified) | 1.67
Cc1[nH]c2ccc(NS(C)(=O)=O)cc2c1C1CCN(CCC2CCN(C(=O)/C=C/c3ccc(Cl)c(Cl)c3)CC2)CC1 | -1.33
O=C(NC1CCC(CCN2Cc3ccc(Br)cc3C2)CC1)c1cccc(-c2cccnc2)c1 (stereo unspecified) | 4.93
